# Results from PMC5540273 (PLoS ONE, 2017).
# “And” between values parts separate entries of the source, which are not always exact repeats. Equal entries are not always repeated. Where two headings read alike, the source gives them in different places.
# How the values were obtained:
# MYLK4 = conditions: concentration: 1 μM, replicates: in singlicate, n = 1
# MYLK = conditions: concentration: 1 μM, replicates: in singlicate, n = 1
# MYO3A = conditions: concentration: 1 μM, replicates: in singlicate, n = 1
# MYO3B = conditions: concentration: 1 μM, replicates: in singlicate; n = 1
# NDR1 = tested on: T1, NDR1; conditions: concentration: 1 μM, replicates: in singlicate, n = 1
# T1 construct: gene STK38
# NDR2 = conditions: concentration: 1 μM, replicates: in singlicate, n = 1
# NEK10 = conditions: concentration: 1 μM, replicates: in singlicate; n = 1
# NEK11 = conditions: concentration: 1 μM, replicates: in singlicate, n = 1
# NEK1 = conditions: concentration: 1 μM, replicates: in singlicate; n = 1
# NEK2 = conditions: concentration: 1 μM, replicates: in singlicate, n = 1
# NEK3 = conditions: concentration: 1 μM, replicates: in singlicate, n = 1
# NEK4 = conditions: concentration: 1 μM, replicates: in singlicate, n = 1
# NEK5 = conditions: concentration: 1 μM, replicates: in singlicate, n = 1
# NEK6 = conditions: concentration: 1 μM, replicates: in singlicate, n = 1
# NEK7 = conditions: concentration: 1 μM, replicates: in singlicate; n = 1
# NEK9 = conditions: concentration: 1 μM, replicates: in singlicate, n = 1
# NIK = tested on: T2, NIK; conditions: concentration: 1 μM, replicates: in singlicate, n = 1
# T2 construct: gene MAP3K14
# NIM1 = tested on: T3, NIM1; conditions: concentration: 1 μM, replicates: in singlicate; n = 1
# T3 construct: gene MGC42105
# NLK = conditions: concentration: 1 μM, replicates: in singlicate, n = 1
# OSR1 = tested on: T4, OSR1; conditions: concentration: 1 μM, replicates: in singlicate, n = 1
# T4 construct: gene OXSR1
# 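Also: KINOMEscan kinase panel screen.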
smiles,measurement,setting,value
CCn1c(-c2ccncc2)nc2cnccc21 [SB-735216],%Inh,MYLK4,0%
same,%Inh,MYLK,24%
same,%Inh,MYO3A,19%
same,%Inh,MYO3B,0%
same,%Inh,NDR1,28%
same,%Inh,NDR2,0%
same,%Inh,NEK10,0%
same,%Inh,NEK11,51%
same,%Inh,NEK1,0%
same,%Inh,NEK2,8%
same,%Inh,NEK3,14%
same,%Inh,NEK4,8%
same,%Inh,NEK5,0%
same,%Inh,NEK6,6%
same,%Inh,NEK7,6%
same,%Inh,NEK9,0%
same,%Inh,NIK,15%
same,%Inh,NIM1,25%
same,%Inh,NLK,4%
same,%Inh,OSR1,15%
OCCOCCn1ccc2ncnc(Nc3ccc(Oc4cccc(Cl)c4)c(Cl)c3)c21,%Inh,MYLK4,0%
same,%Inh,MYLK,0%
same,%Inh,MYO3A,0%
same,%Inh,MYO3B,0%
same,%Inh,NDR1,30%
same,%Inh,NDR2,0%
same,%Inh,NEK10,0%
same,%Inh,NEK11,0%
same,%Inh,NEK1,0%
same,%Inh,NEK2,0%
same,%Inh,NEK3,10%
same,%Inh,NEK4,0%
same,%Inh,NEK5,0%
same,%Inh,NEK6,0%
same,%Inh,NEK7,0%
same,%Inh,NEK9,0%
same,%Inh,NIK,0%
same,%Inh,NIM1,0%
same,%Inh,NLK,0%
same,%Inh,OSR1,0%
Cn1cc(-c2ccc3c(c2)CCN3C(=O)Cc2cccc(C(F)(F)F)c2)c2c(N)ncnc21 [GSK2606414],%Inh,MYLK4,0%
same,%Inh,MYLK,1%
same,%Inh,MYO3A,0%
same,%Inh,MYO3B,7%
same,%Inh,NDR1,0%
same,%Inh,NDR2,0%
same,%Inh,NEK10,18%
same,%Inh,NEK11,14%
same,%Inh,NEK1,0%
same,%Inh,NEK2,15%
same,%Inh,NEK3,0%
same,%Inh,NEK4,7%
same,%Inh,NEK5,0%
same,%Inh,NEK6,0%
same,%Inh,NEK7,11%
same,%Inh,NEK9,8%
same,%Inh,NIK,0%
same,%Inh,NIM1,5%
same,%Inh,NLK,0%
same,%Inh,OSR1,12%
COc1ccc(Nc2nccc(N3CCC(NC(=O)c4cccc(NC(C)=O)c4)C3)n2)cc1 (stereo not shown) [GSK1379732],%Inh,MYLK4,6%
same,%Inh,MYLK,29%
same,%Inh,MYO3A,37%
same,%Inh,MYO3B,0%
same,%Inh,NDR1,15%
same,%Inh,NDR2,10%
same,%Inh,NEK10,24%
same,%Inh,NEK11,48%
same,%Inh,NEK1,6%
same,%Inh,NEK2,6%
same,%Inh,NEK3,11%
same,%Inh,NEK4,0%
same,%Inh,NEK5,25%
same,%Inh,NEK6,0%
same,%Inh,NEK7,0%
same,%Inh,NEK9,13%
same,%Inh,NIK,28%
same,%Inh,NIM1,47%
same,%Inh,NLK,12%
same,%Inh,OSR1,7%
CC(C)(C)OC(=O)NC1CCCN(c2cc(-c3ccc4c(N)n[nH]c4c3)nc(N)n2)C1 (stereo not shown) [GSK2286096],%Inh,MYLK4,0%
same,%Inh,MYLK,0%
same,%Inh,MYO3A,0%
same,%Inh,MYO3B,0%
same,%Inh,NDR1,21%
same,%Inh,NDR2,0%
same,%Inh,NEK10,0%
same,%Inh,NEK11,0%
same,%Inh,NEK1,0%
same,%Inh,NEK2,7%
same,%Inh,NEK3,3%
same,%Inh,NEK4,13%
same,%Inh,NEK5,2%
same,%Inh,NEK6,0%
same,%Inh,NEK7,0%
same,%Inh,NEK9,2%
same,%Inh,NIK,0%
same,%Inh,NIM1,9%
same,%Inh,NLK,27%
same,%Inh,OSR1,0%
Nc1n[nH]c2nnc(-c3ccccc3)cc12 [SB-517389],%Inh,MYLK4,24%
same,%Inh,MYLK,19%
same,%Inh,MYO3A,0%
same,%Inh,MYO3B,0%
same,%Inh,NDR1,14%
same,%Inh,NDR2,0%
same,%Inh,NEK10,17%
same,%Inh,NEK11,0%
same,%Inh,NEK1,0%
same,%Inh,NEK2,5%
same,%Inh,NEK3,29%
same,%Inh,NEK4,21%
same,%Inh,NEK5,27%
same,%Inh,NEK6,0%
same,%Inh,NEK7,0%
same,%Inh,NEK9,7%
same,%Inh,NIK,0%
same,%Inh,NIM1,15%
same,%Inh,NLK,36%
same,%Inh,OSR1,0%
Cc1cc(N2CCC(NS(=O)(=O)c3ccc(F)cc3)CC2)nc(Nc2cccc(C#N)c2)n1.O=C(O)C(F)(F)F [GSK1653537],%Inh,MYLK4,0%
same,%Inh,MYLK,0%
same,%Inh,MYO3A,0%
same,%Inh,MYO3B,0%
same,%Inh,NDR1,0%
same,%Inh,NDR2,0%
same,%Inh,NEK10,1%
same,%Inh,NEK11,0%
same,%Inh,NEK1,55%
same,%Inh,NEK2,0%
same,%Inh,NEK3,0%
same,%Inh,NEK4,0%
same,%Inh,NEK5,0%
same,%Inh,NEK6,0%
same,%Inh,NEK7,0%
same,%Inh,NEK9,0%
same,%Inh,NIK,0%
same,%Inh,NIM1,18%
same,%Inh,NLK,35%
same,%Inh,OSR1,6%
Cn1ccc2ncnc(Nc3ccc(Oc4cccc(Cl)c4)c(Cl)c3)c21,%Inh,MYLK4,3%
same,%Inh,MYLK,0%
same,%Inh,MYO3A,0%
same,%Inh,MYO3B,3%
same,%Inh,NDR1,22%
same,%Inh,NDR2,11%
same,%Inh,NEK10,2%
same,%Inh,NEK11,0%
same,%Inh,NEK1,0%
same,%Inh,NEK2,0%
same,%Inh,NEK3,26%
same,%Inh,NEK4,11%
same,%Inh,NEK5,0%
same,%Inh,NEK6,25%
same,%Inh,NEK7,4%
same,%Inh,NEK9,17%
same,%Inh,NIK,0%
same,%Inh,NIM1,0%
same,%Inh,NLK,0%
same,%Inh,OSR1,15%
COc1ccc(-c2nc3n(c2-c2ccncc2)CCC3)cc1 [SKF-104493],%Inh,MYLK4; 1 µM,0% and 12%
same,%Inh,MYLK; 1 µM,14% and 8%
same,%Inh,MYO3A; 1 µM,7% and 25%
same,%Inh,MYO3B,0%
same,%Inh,NDR1; 1 µM,22% and 13%
same,%Inh,NDR2; 1 µM,16% and 10%
same,%Inh,NEK10,0%
same,%Inh,NEK11; 1 µM,42% and 13%
same,%Inh,NEK1,0%
same,%Inh,NEK2; 1 µM,0% and 4%
same,%Inh,NEK3; 1 µM,19% and 0%
same,%Inh,NEK4; 1 µM,19% and 0%
same,%Inh,NEK5; 1 µM,0% and 16%
same,%Inh,NEK6; 1 µM,5% and 0%
same,%Inh,NEK7,0%
same,%Inh,NEK9; 1 µM,0% and 23%
same,%Inh,NIK; 1 µM,0% and 6%
same,%Inh,NIM1,19%
same,%Inh,NLK; 1 µM,28% and 64%
same,%Inh,OSR1; 1 µM,2% and 0%
Cl.Cn1ccc(-c2cccc(Nc3ccnc4cc(-c5nccs5)ccc34)c2)n1 [GW525701],%Inh,MYLK4,0%
same,%Inh,MYLK,7%
same,%Inh,MYO3A,43%
same,%Inh,MYO3B,0%
same,%Inh,NDR1,19%
same,%Inh,NDR2,0%
same,%Inh,NEK10,4%
same,%Inh,NEK11,15%
same,%Inh,NEK1,0%
same,%Inh,NEK2,0%
same,%Inh,NEK3,17%
same,%Inh,NEK4,0%
same,%Inh,NEK5,0%
same,%Inh,NEK6,0%
same,%Inh,NEK7,0%
same,%Inh,NEK9,0%
same,%Inh,NIK,51%
same,%Inh,NIM1,18%
same,%Inh,NLK,6%
same,%Inh,OSR1,15%
COc1ccc(-c2oc3ncnc(N)c3c2-c2ccc(OC)cc2)cc1 [SB-589132],%Inh,MYLK4,9%
same,%Inh,MYLK,18%
same,%Inh,MYO3A,25%
same,%Inh,MYO3B,0%
same,%Inh,NDR1,15%
same,%Inh,NDR2,37%
same,%Inh,NEK10,49%
same,%Inh,NEK11,45%
same,%Inh,NEK1,9%
same,%Inh,NEK2,5%
same,%Inh,NEK3,17%
same,%Inh,NEK4,20%
same,%Inh,NEK5,31%
same,%Inh,NEK6,0%
same,%Inh,NEK7,0%
same,%Inh,NEK9,19%
same,%Inh,NIK,33%
same,%Inh,NIM1,37%
same,%Inh,NLK,4%
same,%Inh,OSR1,0%
